Paper PMC5540273 (PLoS ONE, 2017)

Key:
Conditions in all cases: concentration: 1 μM, replicates: in singlicate; n = 1
TRKC = tested on: T1, TRKC
T1 construct: gene NTRK3

TRPM6 = tested on: TRPM6
TSSK1B = tested on: TSSK1B
TSSK3 = tested on: TSSK3
TTK = tested on: TTK
TXK = tested on: TXK
[1] = tested on: TYK2(JH1domain-catalytic)
[2] = tested on: TYK2(JH2domain-pseudokinase)
TYRO3 = tested on: TYRO3
ULK1 = tested on: ULK1
ULK2 = tested on: ULK2
ULK3 = tested on: ULK3
VEGFR2 = tested on: T2, VEGFR2
T2 construct: gene KDR

VPS34 = tested on: T3, VPS34
T3 construct: gene PIK3C3

VRK2 = tested on: VRK2
WEE1 = tested on: WEE1
WEE2 = tested on: WEE2
WNK1 = tested on: WNK1
WNK2 = tested on: WNK2
WNK3 = tested on: WNK3
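Note: KINOMEscan kinase panel screen.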

Compound	%Inh (TRKC) [%]	%Inh (TRPM6) [%]	%Inh (TSSK1B) [%]	%Inh (TSSK3) [%]	%Inh (TTK) [%]	%Inh (TXK) [%]	%Inh [1] [%]	%Inh [2] [%]	%Inh (TYRO3) [%]	%Inh (ULK1) [%]	%Inh (ULK2) [%]	%Inh (ULK3) [%]	%Inh (VEGFR2) [%]	%Inh (VPS34) [%]	%Inh (VRK2) [%]	%Inh (WEE1) [%]	%Inh (WEE2) [%]	%Inh (WNK1) [%]	%Inh (WNK2) [%]	%Inh (WNK3) [%]
Clc1cc(Nc2ncnc3cc[nH]c23)ccc1OCc1ccccn1	0	0	44	0	19	11	8	28	0	9	14	21	6	13	9	0	0	0	1	20
CCn1c(-c2ccncc2)nc2cnccc21 [SB-735216]	36	22	8	0	0	21	0	0	26	17	8	25	24	25	0	0	1	0	29	21
Fc1cccc(COc2ccc(Nc3ncnc4cc[nH]c34)cc2Cl)c1	0	0	0	0	4	0	19	28	19	24	14	34	16	18	13	12	4	0	14	0
COc1cc2ncnc(Nc3ccc(OCc4ccccc4Br)c(Cl)c3)c2cc1OC.Cl [GI261590]	33	19	14	12	0	12	34	47	15	0	0	3	0	0	11	0	0	14	0	22
CCCc1ccc(S(=O)(=O)NC2CCN(c3ccnc(Nc4ccc(OC)cc4)n3)C2)cc1 (centres unmarked) [GSK1379737]	36	0	0	5	0	6	53	46	0	99.6	0	7	0	36	4	12	0	8	0	38
COc1ccc(NC(=O)c2ccc(-c3cc(-c4nnc(C)o4)ccc3C)cc2)cc1 [GW595885]	20	0	12	44	11	0	12	22	3	6	0	24	0	0	25	0	2	0	1	25
Cl.O=S(=O)(c1cccc(F)c1)c1ccc(Nc2ncnc3cc(Br)sc23)cc1Cl [GSK306886]	0	28	0	10	17	15	4	0	0	0	0	8	3	0	0	20	9	4	9	0
CNc1nccc(-c2c(-c3ccc(F)cc3)ncn2CCCN2CCOCC2)n1 [SB-222516]	38	0	12	12	0	9	18	16	17	13	0	17	0	0	0	0	9	1	0	0
CS(=O)(=O)CCNCc1nc(-c2ccc3ncnc(Nc4ccc(OCc5cccc(F)c5)c(Cl)c4)c3c2)cs1.Cl [GW583340]	0	37	0	12	0	94.7	0	16	0	0	0	0	1	0	0	9	0	4	9	18
Cl.Cn1ccc(-c2cccc(Nc3ccnc4cc(-c5nccs5)ccc34)c2)n1 [GW525701]	43	0	3	6	0	14	30	49	0	0	0	0	0	0	7	11	0	17	18	50
